Screening data deposited in PubChem BioAssay by National Center for Advancing Translational Sciences (NCATS).
Cruzain inh Det = inhibitors of Trypanosoma cruzi cruzain with detergent; 200,000 tested, 0.43% active; P25779; Potency, µM, hits mostly inhibitors; purified cruzain, Z-FR-AMC fluorescence, 0.01% Triton; further: nearly all actives have a fitted effect of over 40% in size
Target sequence (P25779 123-467 limits assumed): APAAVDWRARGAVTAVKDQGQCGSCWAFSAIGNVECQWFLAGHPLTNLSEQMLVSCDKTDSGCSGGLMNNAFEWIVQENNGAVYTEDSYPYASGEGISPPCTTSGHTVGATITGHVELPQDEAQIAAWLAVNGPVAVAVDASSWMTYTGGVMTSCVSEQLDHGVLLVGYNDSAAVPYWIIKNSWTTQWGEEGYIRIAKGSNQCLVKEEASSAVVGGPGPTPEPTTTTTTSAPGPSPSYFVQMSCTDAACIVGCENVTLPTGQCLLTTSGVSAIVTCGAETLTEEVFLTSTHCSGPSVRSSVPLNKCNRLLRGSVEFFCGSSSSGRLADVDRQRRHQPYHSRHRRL
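Compounds were screened in titration against cruzain (1.5 nM) with 0.01% Triton X-100 to counter colloidal aggregation. Activity was the AMC fluorescence increase over 60 s after adding 2 uM Z-FR-AMC at pH 5.5.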
Cruzain noTriton = blocks cruzain activity in detergent-free assay; purified cruzain, Z-FR-AMC fluorescence, no detergent; Potency, µM, most hits filed as inhibitors; 200,000 tested, 2.3% active; further: nearly all actives have a fitted effect of over 40% in size
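Purified cruzain at 1.5 nM, pre-incubated 15 min with compound at room temperature in 100 mM sodium acetate pH 5.5, 5 mM DTT, 0.00005% Triton X-100. Reaction started with 2 uM Z-FR-AMC; AMC fluorescence increase over 60 s gives rate.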
A number is an active result; i = inactive; ? = inconclusive. Shown are actives, neighbours in structure and some others; about 2.4% of the full set was active somewhere. The call rests on the fitted dose curve; in most records, active means well fitted curve in the direction sought with a large enough effect; inconclusive means small, poorly fitted or top-dose-only effect, or another doubt; inactive means no such curve, though single readings can be large; an effect the other way counts as inactive or inconclusive.

SMILES | Cruzain inh Det | Cruzain noTriton
COc1cccc(CNC(=O)C2CCC(CNS(=O)(=O)c3ccc(Br)s3)CC2)c1 (stereo not given) | i | i
O=C1N=C(c2ccccc2)S/C1=C\c1cccs1 | i | 20µM
Cc1ccc2c(c1)cc1c(=O)n(CC(=O)NCc3ccco3)nc(C)n12 | i | i
O=C(Nc1ccc(NC(=O)c2ccc(S(=O)(=O)c3ccccc3)cc2)cc1)c1ccccc1 | i | 4µM
CCOc1ccc(CCNC(=O)Cn2c(-c3cccs3)cc3cc(F)ccc32)cc1OCC | i | i
CCC(=O)N1CCN(c2nc3ccccc3s2)CC1 | i | i
CCN1CCN(C(c2ccc(SC)cc2)c2c(O)cc(C)n(Cc3ccco3)c2=O)CC1 (stereo not given) | i | ?
CCOc1ccc(NC(=O)CSc2nc(C)cc(C)n2)cc1 | i | i
CC(=O)OC1CCC23CC1(C)CCC2C(C)(C)CC3OC(C)=O (stereo not given) | i | i
Cc1cc(C)c2c(=O)cc(C(=O)Nc3sc4c(c3C(=O)NCc3ccccc3)CCCC4)oc2c1 | i | i
CN1CCN(NC(=O)CN2C(=O)/C(=C/c3ccccc3F)SC2=S)CC1 | i | i
O=C(Nc1ccc(F)cc1)c1sc2cc(C(F)(F)F)cnc2c1-c1cccs1 | i | 25µM
COC(=O)c1ccc2c(=O)[nH]c(CN3c4ccccc4CC3C)nc2c1 (stereo not given) | i | ?
O=C(Cn1c(=O)n(-c2ccc(Cl)cc2)c(=O)c2c3c(sc21)CCCCC3)Nc1cccc(Cl)c1 | i | i
CC(=O)c1nn(-c2cccc(Br)c2)cc1C(=O)c1ccc(C)cc1 | i | i
COc1ccc(-c2nn(-c3ccccc3)cc2C(=O)n2nnc3ccccc32)cc1 | i | 16µM
Cc1ccc(/C=C2/SC(=S)N(CC(=O)Nc3ncc(Cc4ccc(C)cc4)s3)C2=O)cc1 | i | 4µM
Cc1nn(C(C)(C)C)c(OC(=O)c2ccc3c(c2)OCO3)c1S(=O)(=O)c1ccccc1 | i | i
CCCCn1c(O)c(/C=C2\C=NN=C2c2ccccc2)sc1=S | i | ?
Cc1nnc(SCC(=O)N2CC(=O)Nc3ccccc32)n1-c1ccccc1 | i | i
CCCn1c(CCNC(=O)c2cccs2)nc2ccccc21 | 16µM | i
CN1CCN(S(=O)(=O)c2cccc(C(=O)Nc3nc(-c4ccccc4)cs3)c2)CC1 | i | i
NC1=C(O)C(=O)[C@H](c2c[nH]c3ccc(OCc4ccccc4)cc23)O1 | i | i
Cc1sc2ncnc(SCC(=O)c3ccc4c(c3)OCCO4)c2c1-c1ccccc1 | i | 31.6µM
O=C(/C=C\NCC(=O)c1ccccc1)c1ccc(F)cc1 | i | i
SMILES | Cruzain inh Det | Cruzain noTriton
COC(=O)c1ccc(CNC(=O)c2ccc(COc3ccccc3)cc2)cc1 | i | 10µM
O=C1NCCN1Cc1cccc(Cl)c1 | i | 13µM
N#Cc1c(N)n(CCNC(=O)c2ccc(Cl)cc2)c2nc3ccccc3nc12 | i | i
COc1ccc(S(=O)(=O)N(CC(=O)Nc2cccc(C(F)(F)F)c2)c2ccc(C)cc2)cc1 | i | i
COc1ccc(NC(=O)c2csnn2)cc1Cl | i | i
CSCC[C@H](NC(=O)c1cc([N+](=O)[O-])ccc1Cl)c1nc2ccccc2[nH]1 | 22µM | i
CCC(=O)OCc1cnc(C)c2oc(=O)c(C(=O)Nc3ccc(CC)cc3)cc12 | i | i
CN(C)S(=O)(=O)c1cccc(NC(=S)NN=C(Cc2ccccc2)Cc2ccccc2)c1 | i | 31.6µM
Cc1ccc2c(CC(=O)Nc3ccc(S(=O)(=O)N4CCCCC4)cc3)coc2c1C | i | 25µM
COc1ccccc1[C@@H]1C(c2cccc(Cl)c2)=NN(c2ccc(Br)cc2)[C@H]1C(=O)N1CCOC1=O | i | 8.91µM
O=C(CCN1C(=O)/C(=C/C=C/c2ccccc2)SC1=S)Nc1nc2ccccc2s1 | i | 7.9µM
Nc1nc2sc3c(c2c(=O)s1)CCCC3 | i | i
CCOC(=O)N1CCN(Cc2nc3cc(NC(=O)C(C)C)ccc3n2C(C)C)CC1 | i | i
O=S(=O)(c1ccc2nc(Nc3ccc(F)cc3)ccc2c1)N1CCCC1 | i | i
Cc1ccc2c(CC(=O)Nc3ccc(S(=O)(=O)N4CCCC(C)C4)cc3)coc2c1 (stereo not given) | i | ?
COc1ccccc1NC(=O)CSc1ncc2c(n1)-c1ccccc1N(Cc1ccccc1C)S2(=O)=O | i | 7.9µM
Cc1cc(/C=N/NC(=O)Cn2c3ccccc3c(=O)c3ccccc32)c(C)n1-c1ccc(Cl)cc1 | i | 3.2µM
Cc1cc2oc(C(=O)Nc3ccc(S(N)(=O)=O)cc3)cc(=O)c2cc1C | i | i
CCc1cccc(C)c1NC(=O)Cn1ccn(-c2cccc(OC)c2)c(=O)c1=O | i | i
CCN(CC)S(=O)(=O)c1ccc(C(=O)NCCSc2c(-c3ccccc3)[nH]c3ccccc23)cc1 | i | ?
O=[N+]([O-])c1ccc(N/N=C/c2c[nH]c3ccccc23)c(S(=O)(=O)Nc2ccc(Cl)cc2)c1 | i | ?
COc1ccc(C2=CC(c3ccccc3Cl)n3nc(-c4ccc(C)cc4)nc3N2)cc1 (stereo not given) | i | 3.16µM
O=C(Nc1nc2c(ccc3ccccc32)s1)c1ccco1 | i | i
Cc1ccc(C(=O)C(C(=O)/C=C/c2ccccc2)=C2SCCCS2)cc1 | i | 25µM
CCOC(=O)c1cc(C)n(CC2CCC(C(=O)Nc3cc(OC)cc(OC)c3)CC2)c1C (stereo not given) | i | i
SMILES | Cruzain inh Det | Cruzain noTriton
CCOc1ccc(-c2nnc(SCC(=O)Nc3cc(C)ccc3OC)o2)cc1 | 32µM | ?
CN1Cc2c(N3CCOCC3)nc(SCc3ccccc3)c(C#N)c2CC1(C)C | i | i
CCCC(=O)N1CCN(c2nc3ccc(F)cc3s2)CC1 | i | i
COc1ccc(NS(=O)(=O)c2ccc3[nH]c4c(c3c2)CCCCC4)cc1 | i | ?
O=C(Nc1ccc(OCc2ccccc2)cc1)c1cccc([N+](=O)[O-])c1 | i | i
CCOc1ccccc1CNC(=O)c1ccc2nc(N3CCC(C)CC3)sc2c1 | i | i
CCCC(=O)Nc1nc(C)c(-c2csc(Nc3cc(OC)ccc3OC)n2)s1 | i | i
CCc1ccc(NCc2cc3cc(OC)c(OC)cc3n(CC(=O)Nc3cc(C)ccc3C)c2=O)cc1 | i | i
CCOC(=O)c1ccc(N=Cc2nc3ccccc3n2C)cc1 | i | i
Cc1ccc(C(=O)c2coc3c2C(=O)C(=O)c2ccccc2-3)cc1 | i | 13µM
CCCOc1ccc(/C=C/C(=O)Nc2ccc([N+](=O)[O-])cc2)cc1 | i | i
O=C(CCCN1C(=O)/C(=C/c2cccs2)SC1=S)NNC(=O)c1ccccc1O | i | i
CC(=O)Nc1cccc(NC(=O)c2ccc([N+](=O)[O-])cc2Cl)c1 | i | i
Cc1ccc2c(c1)cc1c(=O)n(CC(=O)NC3CCCCC3)nc(C)n12 | i | i
CC1=C(C(=O)Nc2ccccc2)C(c2cc(Br)ccc2F)n2ncc(C(=O)Nc3ccccc3)c2N1 (stereo not given) | i | 20µM
COc1ccc(-c2cc(C(=O)OCC(=O)c3ccc(C)c([N+](=O)[O-])c3)c3ccccc3n2)cc1 | i | 10µM
Nc1nc2c(c(=O)[nH]1)CN(CCCN1CCOCC1)CN2 | i | i
COc1ccc(C(=O)Nc2ccc(-c3cc4ccccc4oc3=O)c(C)c2)cc1Br | i | 25µM
Cc1cccc(C2=NN(c3ccccc3)[C@H](CO)[C@H]2C)c1 | i | 35µM
Cc1ccc(CNC(=O)Cn2c3ncccc3c(=O)n2-c2ccccc2)cc1 | i | i
CC(C)C(=O)Nc1nnc(S(=O)(=O)N(C)Cc2ccc(F)cc2)s1 | i | i
O=C(Cc1cc(=O)oc2cc(O)ccc12)NCC1CCC(C(=O)O)CC1 (stereo not given) | 25µM | i
COc1ccccc1-n1c(SCC(=O)Nc2ccc(C)cc2)nc(O)cc1=O | i | i
Cc1ccc(CN(C(=O)COc2cccc([N+](=O)[O-])c2)c2ccccn2)o1 | i | i
